DT40 TDP1 CPT = qHTS for Inhibitors of human tyrosyl-DNA phosphodiesterase 1 (TDP1): qHTS in cells in presence of CPT. chicken DT40 Tdp1-/-;hTDP1 cells + 20 nM CPT, ATP luminescence, 48 h. Potency, µM (top dose mostly 46.2 µM), usual class: inhibitors. 420,000 compounds, 12% hits. AID 686979, 2013; also: nearly all actives have a fitted effect of over 55% in size
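Chicken DT40 Tdp1-/- cells stably complemented with human TDP1 were seeded at 400 cells/well in medium containing 20 nM camptothecin, exposed to pin-transferred compounds, and grown at 37 °C for at least 48 hr. Viability was read as ATP luminescence.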
KB-3-1 cytotox = qHTS assay for MDR1-selective chemotherapeutics: Primary screen using the parental adenocarcinoma cell KB-3-1; Potency, µM (series often up to 46.1 µM), hits mostly cytotoxic; 400,000 compounds, 1.4% hits; KB-3-1 viability, CellTiter-Glo ATP luminescence, 72 h; also: nearly all actives have a fitted effect of over 60% in size
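72 h, 37 °C compound treatment of KB-3-1 parental cells; CellTiter-Glo added, 10 min, luminescence read. Data corrected against DMSO-only plates and normalized before curve fitting.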
KB-V1 MDR tox = qHTS assay for MDR1-selective chemotherapeutics: Primary screen using the drug-selected MDR subline cells KB-V1. 400,000 compounds, 3.4% hits. AID 1347076, 2019. Potency, µM (top dose mostly 46.1 µM), usual class: cytotoxic. KB-V1 MDR cells viability, CellTiter-Glo, 72 h; also: nearly all actives have a fitted effect of over 60% in size
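Following 72 h at 37 degrees C with compound, KB-V1 cell viability was read by CellTiter-Glo luminescence, medium being phenol-red-free DMEM plus 10% FBS; concentration-response parameters came from normalized, curve-fitted qHTS data.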
TDP1 cell noCPT = qHTS for Inhibitors of human tyrosyl-DNA phosphodiesterase 1 (TDP1): qHTS in cells in absence of CPT | DT40 Tdp1-/- hTDP1 cells, no CPT, ATP luminescence, 48 h | Potency, µM (titrated, usually from 46.2 µM), usual class: inhibitors | 420,000 compounds, 15% hits; also: nearly all actives have a fitted effect of over 55% in size
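DT40 Tdp1-/-;hTDP1 cells, no CPT (DMSO vehicle only), 400 cells/well; compounds pin-transferred; ≥48 hr, 37 °C; CellTiter-Glo 30 min RT dark, luminescence read.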
HT1080 IDH1KD tx = qHTS for induction of synthetic lethality in tumor cells producing 2HG: qHTS for the HT-1080-IDH1KD cell line; HT-1080 IDH1 knockdown viability, ATP luminescence, 48 h; Potency, µM (series often up to 46.1 µM), actives largely listed as cytotoxic; 360,000 compounds, 2% hits; AID 686971, 2013
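Knockdown cells (IDH1KD HT-1080) received compounds 2 h after plating at 750 cells/well and were kept 48 h at 37 °C in 5% FBS RPMI. A CellTiter-Glo luminescence read gave % activity for curve fitting.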
HT1080NT lethal = qHTS for induction of synthetic lethality in tumor cells producing 2HG: qHTS for the HT-1080-NT fibrosarcoma cell line; 360,000 compounds, 1.6% hits; HT-1080-NT fibrosarcoma viability, CellTiter-Glo ATP luminescence, 48 h; Potency, µM (highest dose often 46.1 µM), most hits filed as cytotoxic;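 also: NT is the 2HG producing partner of a matched IDH1 knockdown line; nearly all actives have a fitted effect of over 55% in size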
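Fibrosarcoma NT cells, 750 per well in 5% FBS RPMI, were exposed to compound for 48 hours. Viability: CellTiter-Glo luminescence.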
Hits are given with their value. Rows were chosen to be rich in hits. Some 19% of all compounds tested hit in one or more screens of this group. Calls follow the shape of the dose curve; as a rule, active = well fitted curve in the direction sought with a large enough effect; inconclusive = small, poorly fitted or top-dose-only effect, or another doubt; inactive = no such curve, though single readings can be large; an effect the other way counts as inactive or inconclusive.

Screening CC(C)Cn1cnc2c(c(-c3ccccc3)c(-c3ccccc3)n2Cc2ccco2)c1=N returned DT40 TDP1 CPT 20.6µM, KB-3-1 cytotox inconclusive, KB-V1 MDR tox inconclusive, TDP1 cell noCPT 18.4µM, HT1080 IDH1KD tx 16.4µM and HT1080NT lethal inconclusive.
`O=S(=O)(c1cc(O)ccc1O)c1cccc2c(S(=O)(=O)c3cc(O)ccc3O)cccc12` gave DT40 TDP1 CPT inactive, KB-3-1 cytotox inactive, KB-V1 MDR tox inactive, TDP1 cell noCPT inactive, HT1080 IDH1KD tx inactive and HT1080NT lethal inactive.
`Clc1ccc(Nc2nc(N3CCOCC3)nc(N3CCOCC3)n2)cc1Cl` gave DT40 TDP1 CPT inconclusive, KB-3-1 cytotox inactive, KB-V1 MDR tox inactive, TDP1 cell noCPT 9.2µM, HT1080 IDH1KD tx inactive and HT1080NT lethal inactive.
For Cc1ccc(OCC(=O)Nc2sc3c(c2C#N)CC(C)(C)NC3(C)C)cc1 the results were DT40 TDP1 CPT inconclusive, KB-3-1 cytotox inactive, KB-V1 MDR tox inactive, TDP1 cell noCPT inconclusive, HT1080 IDH1KD tx inconclusive and HT1080NT lethal 20.6µM.
`CCC(C)Nc1nc2c(c(=O)n(C)c(=O)n2C)n1Cc1ccc(Cl)cc1` (stereo unspecified) gave DT40 TDP1 CPT 13µM, KB-3-1 cytotox inactive, KB-V1 MDR tox inconclusive, TDP1 cell noCPT 23.1µM, HT1080 IDH1KD tx inactive and HT1080NT lethal inactive.
Screening CCc1nc2cc(C(=O)N(C)CC3COCCO3)cc(NC(=O)c3ccccc3OC)c2n1C (stereo unspecified) returned DT40 TDP1 CPT inactive and TDP1 cell noCPT inactive.
Screening Cc1ccc(NC2=C(Cl)C(=O)OC2OC(=O)c2ccco2)c(C)c1 (stereo unspecified) returned DT40 TDP1 CPT inconclusive, KB-3-1 cytotox inactive, KB-V1 MDR tox inactive, TDP1 cell noCPT inactive, HT1080 IDH1KD tx inactive and HT1080NT lethal inactive.
CCCCCCCCC1=NCCc2c1[nH]c1ccccc21 was read as DT40 TDP1 CPT inconclusive, KB-3-1 cytotox inactive, KB-V1 MDR tox inactive, TDP1 cell noCPT 21µM, HT1080 IDH1KD tx inconclusive and HT1080NT lethal inconclusive.
CCC(c1nnnn1-c1c(C)cccc1C)N1CCN(CC)CC1 (stereo unspecified) was read as DT40 TDP1 CPT inactive, KB-3-1 cytotox inactive, KB-V1 MDR tox inactive, TDP1 cell noCPT inactive, HT1080 IDH1KD tx inactive and HT1080NT lethal inactive.
Screening COc1ccc(-c2[nH]ncc2/C=N\NC(=O)c2cccs2)cc1OC returned DT40 TDP1 CPT inactive, KB-3-1 cytotox inactive, KB-V1 MDR tox inactive, TDP1 cell noCPT inactive, HT1080 IDH1KD tx inactive and HT1080NT lethal inactive.
CCOC(=O)c1ccc(NCc2nc3ccccc3[nH]2)cc1 was read as DT40 TDP1 CPT 16.4µM, KB-3-1 cytotox inactive, KB-V1 MDR tox inactive, TDP1 cell noCPT 16.4µM, HT1080 IDH1KD tx inactive and HT1080NT lethal inactive.
Fc1ccc(NC(=S)Nc2ccc(F)c(Cl)c2)cc1Cl was read as DT40 TDP1 CPT 23µM, KB-3-1 cytotox inconclusive, KB-V1 MDR tox inconclusive, TDP1 cell noCPT 13µM, HT1080 IDH1KD tx inconclusive and HT1080NT lethal inconclusive.
Screening CCOc1ccc(S(=O)(=O)NCCC(=O)NCc2cccnc2)cc1 returned DT40 TDP1 CPT inactive, KB-3-1 cytotox inactive, KB-V1 MDR tox inactive, TDP1 cell noCPT inactive, HT1080 IDH1KD tx inactive and HT1080NT lethal inactive.
COc1cccc(-n2nc(C(N)=O)c(O)cc2=O)c1 was read as DT40 TDP1 CPT inactive, KB-3-1 cytotox inactive, KB-V1 MDR tox inactive, TDP1 cell noCPT inactive, HT1080 IDH1KD tx inactive and HT1080NT lethal inactive.
C[C@H]1CN([C@@H](C)CO)S(=O)(=O)c2ccc(Br)cc2O[C@H]1CN(C)Cc1ccccc1 was read as DT40 TDP1 CPT inconclusive, KB-3-1 cytotox inactive, KB-V1 MDR tox inactive, TDP1 cell noCPT inconclusive, HT1080 IDH1KD tx inactive and HT1080NT lethal inactive.
For COc1cccc(OCC(=O)N(Cc2nc(-c3ccc(Cl)cc3)no2)C(C)C)c1 the results were DT40 TDP1 CPT 8.2µM, KB-3-1 cytotox inconclusive, KB-V1 MDR tox inactive, TDP1 cell noCPT 23µM, HT1080 IDH1KD tx inconclusive and HT1080NT lethal inconclusive.
For CC(C)CCSc1nnc2n(-c3ccccc3)c(=O)c3c4c(sc3n12)CC(C)CC4 (stereo unspecified) the results were DT40 TDP1 CPT inactive and TDP1 cell noCPT inactive.
`CCOc1ccc(S(=O)(=O)N2CCOCC2)cc1NC(=O)CCN1C(=O)NC2(CCCC2)C1=O` gave DT40 TDP1 CPT inactive, KB-3-1 cytotox inactive, KB-V1 MDR tox inactive, TDP1 cell noCPT inactive, HT1080 IDH1KD tx inactive and HT1080NT lethal inactive.
Screening CC(/C=C/c1ccccc1)=N\NC(=O)c1cc(C)[nH]n1 returned DT40 TDP1 CPT inactive, KB-3-1 cytotox inactive, KB-V1 MDR tox inactive, TDP1 cell noCPT inactive, HT1080 IDH1KD tx inactive and HT1080NT lethal inactive.
For N#C/C(=C1/SC[C@@H](c2ccc(Cl)cc2Cl)S1)n1ccnc1 the results were DT40 TDP1 CPT 4.73µM and TDP1 cell noCPT 5.96µM.
Screening CN1CCN(c2ccccc2NS(=O)(=O)c2ccc3c(c2)CCN3C(=O)C2CCC2)CC1 returned DT40 TDP1 CPT 14.6µM, KB-3-1 cytotox inconclusive, KB-V1 MDR tox inactive, TDP1 cell noCPT inconclusive, HT1080 IDH1KD tx inconclusive and HT1080NT lethal inactive.
For CO[C@H]1C[C@@H]2CC[C@@H](C)[C@@](O)(O2)C(=O)C(=O)N2CCCC[C@H]2C(=O)O[C@H]([C@H](C)C[C@@H]2CC[C@@H](O)[C@H](OC)C2)CC(=O)[C@H](C)/C=C(\C)[C@@H](O)[C@@H](OC)C(=O)[C@H](C)C[C@H](C)/C=C/C=C/C=C/1C the results were DT40 TDP1 CPT 4.47µM, KB-3-1 cytotox inconclusive, KB-V1 MDR tox inactive and TDP1 cell noCPT inconclusive.
Screening O=C(CC1N=C2c3ccccc3N=C(SCc3ccc(F)cc3)N2C1=O)NCc1ccc2c(c1)OCO2 (stereo unspecified) returned DT40 TDP1 CPT inconclusive, KB-3-1 cytotox inactive, KB-V1 MDR tox inactive and TDP1 cell noCPT inconclusive.
`Cc1cccc(C)c1N1C(=O)c2ccccc2NC(=O)C1C(=O)NCCc1ccccc1F` (stereo unspecified) gave DT40 TDP1 CPT inactive, KB-3-1 cytotox inactive, KB-V1 MDR tox inactive, TDP1 cell noCPT inconclusive, HT1080 IDH1KD tx inactive and HT1080NT lethal inactive.
COc1cccc(-c2nnc3sc(-c4ccco4)nn23)c1 was read as DT40 TDP1 CPT inactive, KB-3-1 cytotox inactive, KB-V1 MDR tox inactive, TDP1 cell noCPT inactive, HT1080 IDH1KD tx inactive and HT1080NT lethal inactive.
